The text below walks through data of PubChem BioAssay AID1813 (Broad Institute, 2009).

Screen size: about 300,000 compounds; about 2,500 (0.83%) were called active. For the sample, actives were picked, then their nearest neighbours and some compounds at random. Unmarked numbers belong to inactive results. Rule as the data show it: active = inhibition above about 60%; inconclusive = no clear call, values can overlap the other calls; inactive = below that.

The test in a line: MLPCN primary screen, SNCA 5' untranslated region (AID 1813).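 Also: H4 neuroglioblastoma cells stably carrying SNCA 5'UTR luciferase fusion; 0% = DMSO wells and 100% = positive control.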 To be noted: alpha-synuclein 5'UTR reporter, inhibitor activity; hits give high values; tested at 7.5 µM.
Consider `CCn1nc(C)c(NC(=O)/C=C/c2ccc(OC)c(COc3ccc(Br)cc3)c2)c1C`, for which the inhibition (usually the drop in the measured response relative to a control, in per cent) is 61.8% (active).

On to `CCNC(=S)N1CCC(c2nc3cc(C)c(C)cc3[nH]2)CC1`, for which the inhibition is -15.5%.

`Cc1nc2cccnc2nc1C`: the inhibition was -3.08%.

As for `CN(C)CCCN(C(=O)c1ccc(S(=O)(=O)N2CCCCCC2)cc1)c1nc2ccc(Br)cc2s1`, the inhibition was 75.3% (active).

`COCc1cc(=O)[nH]c(SC)n1`: the inhibition is -10.1%.

With `O=C(CNCc1ccc(F)cc1)Nc1ccccc1-c1ccccc1`, the inhibition was 16.3%.

Consider `Cc1ccc(-c2cc(=O)c3ccc(F)cc3[nH]2)cc1`, for which the inhibition was -68.9%.

For the molecule `CC1CCCCN1S(=O)(=O)c1ccc(C(=O)Nc2nnc(-c3cccs3)o2)cc1` (configuration not stated), the inhibition is 89.9% (active).

On to `CCN(CC)c1ccc(/C=N/NC(=O)CNC(=O)c2cccnc2)cc1`, for which the inhibition was 5.51%.

For `Cc1cc(C(=O)Cn2cnc3cc([N+](=O)[O-])ccc3c2=O)c(C)n1CC1CCCO1` (configuration not stated), the inhibition is -21.1%.

As to `Cc1nc2ccccc2nc(=O)c1NNc1ccc([N+](=O)[O-])cc1`, the inhibition is -109%.

`CCCCn1c(=O)c(C(C)=O)c(O)c2ccccc21`: the inhibition is -6.66%.

In the case of `COc1ccccc1/C=N/Nc1nc(C)c(C(C)=O)s1`, the inhibition was -154%.

As for `O=C(NCc1cccnc1)C12CC3CC(CC(C3)C1)C2`, the inhibition was 16.2%.

For `O=C(NCCN1CCOCC1)c1ccc(/C=C2\Sc3ccccc3N(Cc3ccc(F)cc3)C2=O)cc1`, the inhibition was 14%.

Regarding `Cc1nc(N2CCCCC2)sc1C=O`, the inhibition was 10.9%.

In the case of `OCCCNc1nc(-c2ccccc2)c2cc(Cl)ccc2n1`, the inhibition was 30.4%.

For `O=S(=O)(c1ccc(F)cc1)N1CCN(C(=S)NC2CCCC2)CC1`, the inhibition was 4.9%.

Regarding `CN(CC(=O)Nc1c(Cl)cccc1Cl)C(=O)c1ccncc1`, the inhibition was 8.69%.

With `COc1ccc(C(=O)NCC2CCCN2S(=O)(=O)c2cccs2)cc1OC` (configuration not stated), the inhibition is 19.5%.

Take `CCc1noc(C)c1C(=O)N1CCCC(N2CCN(c3ccc(F)cc3)CC2)C1` (configuration not stated): the inhibition was 14.8%.

On to `CC(=O)Nc1nonc1-c1nc2ccccc2n1Cc1ccccn1`, for which the inhibition is 19%.

With `CC(C)(C)c1cc(C(=O)N/N=C/c2ccc([N+](=O)[O-])s2)n[nH]1`, the inhibition was 64% (active).

Take `OCCN1CCN(C(=S)c2ccc(-c3ccccc3)cc2)CC1`: the inhibition is 88% (active).

Regarding `Cn1cc(CNC(=O)c2ccc(OC3CCN(Cc4ccccn4)CC3)cc2)cn1`, the inhibition is 14.6%.

On to `Cc1ccc(C2CC(=O)NC(SCC(=O)OCc3ccccc3)=C2C#N)o1` (configuration not stated), for which the inhibition is -11.5%.

`COC(=O)COc1cccc2c(=O)n(CC(=O)NCc3ccccc3)ccc12`: the inhibition was -24.3%.
